Bioassay records: PubChem BioAssay, Broad Institute
Compounds with a hit are over-represented: about 2.2% of the library has one in this group of screens.
EBV LMP1 NFkB = inhibitors of Epstein-Barr LMP1-induced NF-kappaB reporter | LMP1-induced NF-kappaB luciferase reporter cells, luminescence | inhibition, % at 12.5 µM | actives 0.69% (n = 350,000) | AID 504558; in the data active means inhibition above about 41%; inconclusive means no clear call, values can overlap the other calls
PGC1a acetyl inh = PGC1a acetylation modulation, inhibitor mode; U2OS PGC1a acetylation, AlphaScreen anti-acetyl-lysine; with virally co-expressed GCN5 acetyltransferase; inhibition, % at 15.6 µM; actives 0.17% (n = 350,000);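 active means every replicate shows inhibition of at least 40%; inconclusive means mean inhibition at least 40% but some replicate below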
LGR2 inh = Drosophila LGR2 receptor signaling inhibition. HEK293 LGR2, CRE-luciferase, bursicon-stimulated, 4 h. inhibition, % at 9.99 µM. actives 0.35% (n = 380,000). AID 720647;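 active means drop in luminescence signal, shown as inhibition above about 50% in the replicate tests, limit read from the data, passing the limit was not always enough; inconclusive means probably only some replicates passing the limit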;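 further: agonist challenge used bursicon conditioned medium at about half maximal strength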
MITF TRPM1 inh = reduces MITF-dependent TRPM1 promoter luciferase signal. SK-MEL-5 TRPM1 promoter luciferase, 24 h. actives 0.83% (n = 330,000). inhibition, % at 12.5 µM;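 active means mean inhibition across replicates of 60% or more, whatever share of single replicates reaches that level; inconclusive means some that reach 60%, reason not given; inactive means mean inhibition across replicates below 60%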
PAX8 inh HTS = lowers PAX8-driven luciferase in RMG-I cells; RMG-I TPO-luciferase reporter, SteadyGlo, 24 h; inhibition, % at 12.6 µM; actives 1.2% (n = 360,000); AID 652154;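 active means mean replicate inhibition at least 60% with every replicate also reaching 60%; inconclusive means only one of the two criteria is met; inactive means mean below 60% and not all replicates reaching 60%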;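 further: luciferase light reporting Pax8 driven TPO promoter activity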
EWS-Fli block = blocks EWS/Fli oncoprotein-driven transcription; AID 651661; inhibition, % at 12.6 µM; actives 0.67% (n = 350,000); A673 NR0B1-luciferase reporter, viability-normalised;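 active means mean inhibition of at least 50% after viability correction, with every replicate also passing that limit; inconclusive means mean reaches 50% but only one of two replicates passes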;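 further: firefly luciferase signal divided by Alamar Blue viability fluorescence both relative to DMSO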
Numbers stand for hits; . = inactive; ? = inconclusive; / = no result given.

SMILES	EBV LMP1 NFkB	PGC1a acetyl inh	LGR2 inh	MITF TRPM1 inh	PAX8 inh HTS	EWS-Fli block
COc1cc(Cn2c3ccc(NC(=O)NCc4ccc(F)cc4)cc3c(=O)n2C)ccc1F	/	.	.	/	.	51
CCS(=O)(=O)N1CC(=O)N2[C@H](CO)[C@@H](c3ccc(-c4ccccc4F)cc3)[C@H]2C1	/	.	.	/	80.7	.
C[C@H]1CCCCO[C@@H](CN(C)Cc2ccc(C(F)(F)F)cc2)[C@@H](C)CN([C@@H](C)CO)C(=O)c2cc(NS(=O)(=O)c3ccccc3)ccc2O1	/	.	.	/	86.8	.
C[C@H]1CN([C@@H](C)CO)S(=O)(=O)c2ccc(C#CCN(C)C)cc2O[C@H]1CN(C)C	/	.	.	/	/	.
CN(C)C(=O)C[C@H]1C=C[C@@H](NC(=O)Nc2cccc(F)c2)[C@@H](CO)O1	/	.	.	/	.	.
CC(=O)N1CC[C@@H]2[C@H]1c1cc(-c3ccc(C#N)cc3)ccc1N(C)[C@@H]2CO	/	.	.	/	.	.
Cc1cccc(C)c1NC(=O)CN(C)C(=O)c1ccc(-c2cccc(C(F)(F)F)c2)o1	55	/	.	.	.	.
C[C@@H]1CCCCO[C@@H](CN(C)C(=O)Nc2ccc3c(c2)OCO3)[C@H](C)CN([C@@H](C)CO)C(=O)c2cc(NC(=O)Cc3ccccc3)ccc2O1	/	.	.	/	.	.
Cc1ccc(S(=O)(=O)N(C)C[C@@H]2OCCCC[C@H](C)Oc3ccc(NC(=O)C4CCCCC4)cc3C(=O)N([C@@H](C)CO)C[C@H]2C)cc1	/	.	.	/	.	.
COc1ccc(-c2cc(NC=O)c3ncc(-c4cc(OC)c(OC)c(OC)c4)n3c2)cc1	/	.	.	/	72	.
CC(=O)N1N=C(c2ccc(NS(=O)(=O)c3ccccc3)cc2)CC1c1ccco1 (centres undefined)	.	.	.	.	.	54
C[C@H](CO)N1C[C@H](C)[C@@H](CN(C)C(=O)NC2CCCCC2)OCCCC[C@H](C)Oc2ccc(NC(=O)CCCN(C)C)cc2C1=O	/	.	.	/	/	.
CC1(C)C(C=C(Cl)Cl)C1C(=O)Nc1ccc([N+](=O)[O-])cc1 (centres undefined)	/	/	.	/	99	.
C[C@H]1CN([C@@H](C)CO)S(=O)(=O)c2ccc(-c3cccc(F)c3)cc2O[C@H]1CN(C)C	/	.	.	/	/	.
CC(=O)NC(CCS(C)(=O)=O)C(=O)Nc1ccc(Cl)c(Cl)c1 (centres undefined)	55	/	.	.	.	.
CN(C)c1ccc(C=c2c3ccccc3n3c2c2ccccc2[n+]3C)cc1	.	/	.	.	87.8	.
O=C(C1CCC1)N1CC(=O)N2[C@@H](CO)[C@H](c3ccc(C#Cc4cccc(F)c4)cc3)[C@@H]2C1	/	.	.	/	.	.
O=C1c2ccccc2C(=O)N1CCCCCCc1ccccc1	.	.	.	.	.	.
CC(CCc1ccco1)NC(=O)c1cccc2c1C(=O)N(C1CCCCC1)C2 (centres undefined)	.	/	.	.	.	.
CCC(=O)N1CCN(c2ccc(-n3c(=O)ccc4cnc5ccc(-c6cnc7ccccc7c6)cc5c43)cc2C(F)(F)F)CC1	/	/	.	/	71	.
Cc1ccccc1-c1nc(-c2ccccn2)no1	61	.	95	74	73	83
COc1ccc(-c2cn(CC[C@@H]3CC[C@@H](NC(=O)Cc4ccccn4)[C@H](CO)O3)nn2)cc1	/	.	.	/	.	.
CCCC#Cc1ccc([C@@H]2[C@H]3CN(C(=O)Nc4ccccc4F)CC(=O)N3[C@H]2CO)cc1	/	.	.	/	/	.
O=C(NCCCN1CCCCCC1)c1ccc2c(Cl)c3c(nc2c1)CCCC3	.	/	.	.	.	.
O=C(O)c1cccc(NC(=S)N/N=C/c2cccc(O)c2)c1	.	/	63.1	.	.	.
SMILES	EBV LMP1 NFkB	PGC1a acetyl inh	LGR2 inh	MITF TRPM1 inh	PAX8 inh HTS	EWS-Fli block
C[C@@H]1CN([C@H](C)CO)C(=O)c2cccc(NC(=O)c3ccc(-c4nccs4)cc3)c2O[C@H]1CN(C)C(=O)Nc1ccc(C(F)(F)F)cc1	/	.	.	/	/	.
Cc1nn(C(C)(C)C)c(C)c1/C=N/OC(=O)Nc1ccc(Cl)c(Cl)c1	47	/	/	.	.	.
Cc1ccc(S(=O)(=O)N(C)C[C@H]2Oc3ccc(NS(=O)(=O)c4ccccc4)cc3CC(=O)N([C@H](C)CO)C[C@H]2C)cc1	/	.	.	/	.	.
CC(C)NC(=O)N(C)C[C@@H]1Oc2ccc(NC(=O)CCC(F)(F)F)cc2C(=O)N([C@@H](C)CO)C[C@H]1C	/	.	.	/	.	.
COc1ccc(C(=O)c2coc(-c3ccccc3C(=O)O)c2C(=O)O)cc1	.	.	.	.	.	/
Cc1ccc(C(=O)Sc2cccccc2=O)cc1	.	/	.	83.2	.	.
CSc1nc2nccc(-c3ccc(Cl)cc3)n2n1	.	.	.	.	/	/
C[C@H](CO)N1C[C@H](C)[C@@H](CN(C)C(=O)Cc2ccncc2)Oc2ncc(C3=CCCC3)cc2C1=O	/	.	.	/	.	.
Cc1cnc(NC(=O)c2sc3ccccc3c2Cl)s1	.	/	?	.	.	72
CC(=O)N(Cc1c(C)nn(-c2ccccc2)c1Cl)c1ccc(Cl)cc1	.	.	/	.	.	/
CN1C(=O)c2cc(NC(=O)c3ccc(F)cc3)ccc2OC[C@@H]2O[C@H](CC(=O)NCC3CC3)CC[C@H]21	/	.	.	/	.	.
O=C(Nc1ccncc1)Nc1cccc(C(F)(F)F)c1	.	/	.	.	.	.
Cc1cccc(NC(=S)N/N=C/c2cccc(O)c2)c1C	.	.	.	.	.	64.4
COc1ccc(CCNC(=O)COC(=O)c2cccs2)cc1	.	.	.	.	83.1	.
O=C(Cn1cc(CNC(=O)C2CCCCC2)nn1)Nc1cc(C(F)(F)F)ccc1Cl	42.4	/	.	.	.	.
Cc1noc(C)c1NC(=O)Nc1ccc2c(c1)CC(=O)N([C@@H](C)CO)C[C@H](C)[C@@H](CN(C)S(C)(=O)=O)O2	/	.	.	/	.	.
Cc1cc(Oc2ccccc2)nc(-c2ccccc2)n1	.	.	.	.	/	/
Cc1ccc(S(=O)(=O)NC(CC(C)C)C(=O)NCC(c2ccco2)N2CCCCC2)cc1 (centres undefined)	49	.	/	.	/	/
O=C(c1ccc([N+](=O)[O-])s1)N1CCCc2ccccc21	.	.	.	70	.	.
CC1CC(C)CN(C(=O)/C=C/c2ccc([N+](=O)[O-])s2)C1 (centres undefined)	.	/	.	82	68	.
Cc1cc(C(=O)N/N=C/c2ccc([N+](=O)[O-])cc2)c2ccccc2n1	.	.	.	.	.	51
O=C(COC(=O)CNC(=O)C1CCCCC1)Nc1cc(C(F)(F)F)ccc1Cl	.	.	/	.	.	.
